# According to the supplement of paper PMC6555819:
# Assays:
# Experiment in all cases: PBM binding z-score (relative to random genomic background probes); higher = stronger binding; sequences stand for … in GC…GCGATTGACAGCGTAGAATGAAGG
# [1] = test system: PPARg:RXRa DBDmut IVT, anti-RXR (DBD mutation: RXRa K156A/R161A, NR concentration 270 nM, RXRa partner concentration 90 nM)
# Procedure, shortened: (§1)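 Probes were double-stranded and carried 34-nt variable regions with direct-repeat seeds, single-nucleotide variants, half-site ablations and random human genomic background sequences, printed on custom Agilent 4×180K protein-binding microarrays. Arrays were incubated 1 h with ligand-free nuclear receptor dimers in PBS pH 7.4, 2% milk, 0.02% Triton X-100, 1 mM DTT, 0.2 mg/mL BSA and 0.4 mg/ml salmon testes DNA. Antibodies against each partner (one per run) detected binding, and scanned fluorescence was regression-normalized. Binding z-scores use the random background probes as reference.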
# [2] = test system: PPARg:RXRa IVT, anti-PPARg (NR concentration 270 nM, RXRa partner concentration 90 nM)
# Procedure, shortened: as §1
# [3] = test system: PPARg DBDmut:RXRa IVT, anti-PPARg (DBD mutation: PPARg1 K132A/R137A, NR concentration 270 nM, RXRa partner concentration 90 nM)
# Procedure, shortened: as §1
# [4] = test system: PPARg DBDmut IVT, anti-PPARg (DBD mutation: PPARg1 K132A/R137A, NR concentration 270 nM)
# Procedure, shortened: as §1
# [5] = test system: PPARg homodimer (NR concentration 180 nM)
# Procedure, shortened: as §1
# [6] = test system: PXR:RXRa (NR concentration 270 nM, RXRa partner concentration 90 nM)
# Procedure, shortened: as §1
# [7] = test system: PXR homodimer (NR concentration 270 nM)
# Procedure, shortened: as §1
# [8] = test system: RARa:RXR (NR concentration 270 nM, RXRa partner concentration 90 nM)
# Procedure, shortened: as §1
# [9] = test system: RARa homodimer (NR concentration 270 nM)
# Procedure, shortened: as §1
# [10] = test system: RARb:RXRa (NR concentration 270 nM, RXRa partner concentration 90 nM)
# Procedure, shortened: as §1
# [11] = test system: RARb homodimer (NR concentration 270 nM)
# Procedure, shortened: as §1
# [12] = test system: RARg:RXRa (NR concentration 270 nM, RXRa partner concentration 90 nM)
# Procedure, shortened: as §1
# [13] = test system: RARg homodimer (NR concentration 270 nM)
# Procedure, shortened: as §1
# [14] = test system: RXRa DBDmut IVT, anti-RXR (DBD mutation: RXRa K156A/R161A, NR concentration 90 nM)
# Procedure, shortened: as §1
# [15] = test system: RXRa homodimer (NR concentration 180 nM)
# Procedure, shortened: as §1
# [16] = test system: THRa:RXRa (NR concentration 90 nM, RXRa partner concentration 90 nM)
# Procedure, shortened: as §1
# [17] = test system: THRa homodimer (NR concentration 90 nM)
# Procedure, shortened: as §1
# [18] = test system: VDR homodimer (NR concentration 270 nM)
# Procedure, shortened: as §1
Sequence,PBM binding z-score [1],PBM binding z-score [2],PBM binding z-score [3],PBM binding z-score [4],PBM binding z-score [5],PBM binding z-score [6],PBM binding z-score [7],PBM binding z-score [8],PBM binding z-score [9],PBM binding z-score [10],PBM binding z-score [11],PBM binding z-score [12],PBM binding z-score [13],PBM binding z-score [14],PBM binding z-score [15],PBM binding z-score [16],PBM binding z-score [17],PBM binding z-score [18]
TCTGCCAGGTCAGTTGGTCAGCTAACGAGCTGCC,1.26,1.9,-0.28,0.0313,0.213,0.349,-0.79,0.976,-1.08,3.29,2.77,2.86,3.55,0.569,1.12,2.11,0.521,-0.514
AGAATGAGGTTAAGATCATGGAAACAGAATACAT,2.36,2.7,1.78,1.04,0.572,1.24,0.274,1.79,0.586,1.68,0.492,1.94,1.49,0.788,2.62,2.2,0.477,0.212
CCTCGGAGGACAACAGGAGGTCAGAGCTGCCAGA,0.299,0.564,-0.994,-1.03,1.72,2.02,0.105,2.3,0.364,2.84,3.64,3.37,2.98,0.172,1.76,2.89,1.04,1.21
CCTAATGGGCCAAGGTCATTGATCAGTCAAAGCA,2.35,2.59,-0.175,-0.521,2.49,3.83,1.87,3.77,0.774,3.59,3.46,3.94,3.82,1.91,3.73,3.4,2.52,3.34
CCTTACGCGTCACTGACAGGTTATAGCATTTGGA,0.598,-0.176,0.212,0.276,0.943,0.459,0.407,0.676,1.36,0.243,0.655,0.439,0.151,1,0.414,0.506,0.512,0.287
GCTTACGGGTCAACGGTTATAGCATGAATAGAAT,4.03,4.42,2.69,0.764,1.62,3.16,0.0463,4.02,0.362,4.08,2.84,4.92,4.66,2.06,5.29,2.59,-0.0988,0.695
TAGCCTAGGTCATGGGTCAGTATACCACGCGAAC,1.91,4.28,1.25,0.834,2.55,2.92,0.237,4.22,0.889,4.1,3.88,5.09,5.02,0.71,4.72,3.51,1.65,1.29
CCTTACGGGTCACGAGGTTTTAGCACGACGAGCG,4.32,5.48,0.0926,0.246,2.12,3.85,-0.106,4.95,0.695,4.54,3.71,5.63,5.4,1.57,6.87,3.12,0.658,1.4
TCTAGTTGGTCACGGAGGTCTCACACGACGGGTA,2.19,2.67,0.65,1.23,1.03,0.478,-0.307,0.619,-0.249,1.91,1.65,1.31,1.72,0.721,1.01,0.636,0.268,0.33
GCTTGTAGATCAAGGTTATGAAAGACTAAGCTAA,1.21,0.962,0.000562,0.0061,0.45,0.681,-0.0933,0.915,-0.0399,0.632,0.411,0.306,0.25,-0.2,0.623,1.36,-0.196,-0.036
CAGCCTAAGTCAGGGCCAGTATAGGAGGAACGTT,-0.358,-0.577,-1.05,-1.43,-0.193,-0.653,-0.125,-0.178,-0.484,-0.134,0.00988,-0.148,-0.0459,-0.572,-0.223,-0.328,-0.317,-0.363
ATCGAAAGGTCGACGAGGGGAGTATACACCGTTT,0.481,1.64,1.34,0.0319,1.49,2.39,0.488,3.37,0.328,3.74,2.53,4.16,4.01,1.29,4.27,2.18,-0.0563,0.446
TATTGTAGATCAATAGAGGTTAAGAAAGTGCGCT,0.44,1.78,1.72,1.55,0.993,3.04,0.513,1.71,1.1,0.903,1.44,1.05,0.855,-0.302,1.36,2.32,-0.234,0.323
TATACAGGTTCAAAGGCCAGAGTACGAATGTCGA,0.255,1.44,0.672,0.97,1.53,2.53,1.35,2.91,1.41,2.2,1.82,2.45,1.79,4.01,3.63,1.25,-0.0522,4.75
TGTCCAAGTTCAAAGGTAACGTAAGTATCCACAC,-0.319,1.81,1.26,1.32,1.85,4.87,3.45,5.04,0.541,3.42,2.25,4.05,3.45,4.24,5.21,3.05,0.0637,4.33
